Most compounds without a hit are left out; they make up all but 19% or so of the library.
HT1080NT lethal: qHTS for induction of synthetic lethality in tumor cells producing 2HG: qHTS for the HT-1080-NT fibrosarcoma cell line. Potency, µM (series often up to 46.1 µM), without a hit: at the highest dose activity, negative = less viability, usual class: cytotoxic. hit rate 1.6% among 360,000. HT-1080-NT fibrosarcoma viability, CellTiter-Glo ATP luminescence, 48 h;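 note: NT is the 2HG producing partner of a matched IDH1 knockdown line; 0% = DMSO-treated cells and -100% = media-only wells without cells; nearly all actives have a fitted effect of over 55% in size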
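Toxicity toward the 2HG-producing NT line was scored as %Activity, normalised to DMSO and no-cell wells, from CellTiter-Glo luminescence after 48 hours' treatment.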
KB-3-1 tox: qHTS assay for MDR1-selective chemotherapeutics: Primary screen using the parental adenocarcinoma cell KB-3-1; AID 1347075, 2019; KB-3-1 viability, CellTiter-Glo ATP luminescence, 72 h; hit rate 1.4% among 400,000; Potency, µM (series often up to 46.1 µM), actives largely listed as cytotoxic; note: nearly all actives have a fitted effect of over 60% in size
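Parental KB-3-1 adenocarcinoma cells in phenol-red-free DMEM with 10% FBS were pin-treated with compounds at several concentrations, incubated 72 h at 37 °C, and viability read by CellTiter-Glo luminescence; concentration-effect curves were fitted after normalization.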
TDP1 cell noCPT: qHTS for Inhibitors of human tyrosyl-DNA phosphodiesterase 1 (TDP1): qHTS in cells in absence of CPT | DT40 Tdp1-/- hTDP1 cells, no CPT, ATP luminescence, 48 h | Potency, µM (doses to about 46.2 µM), without a hit: top-dose activity change, negative = growth inhibition, hits mostly inhibitors | hit rate 15% among 420,000; note: nearly all actives have a fitted effect of over 55% in size
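Chicken DT40 Tdp1-/- cells stably complemented with human TDP1 were seeded at 400 cells/well with DMSO in place of 20 nM camptothecin. After compound pinning, cells grew at least 48 hr at 37 °C; viability read by CellTiter-Glo luminescence.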
HT1080 IDH1KD tx: qHTS for induction of synthetic lethality in tumor cells producing 2HG: qHTS for the HT-1080-IDH1KD cell line; HT-1080 IDH1 knockdown viability, ATP luminescence, 48 h; Potency, µM (doses to about 46.1 µM), for inactives: at the top dose activity, negative = toxicity, most hits filed as cytotoxic; hit rate 2% among 360,000;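 note: 0% = DMSO wells and -100% = cell-free medium wells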
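Knockdown cells (IDH1KD HT-1080) received compounds 2 h after plating at 750 cells/well and were kept 48 h at 37 °C in 5% FBS RPMI. A CellTiter-Glo luminescence read gave % activity for curve fitting.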
TDP1 cell CPT: qHTS for Inhibitors of human tyrosyl-DNA phosphodiesterase 1 (TDP1): qHTS in cells in presence of CPT; chicken DT40 Tdp1-/-;hTDP1 cells + 20 nM CPT, ATP luminescence, 48 h; Potency, µM (top dose mostly 46.2 µM), inactives show at the top dose activity change, negative = growth inhibition, hits mostly inhibitors; hit rate 12% among 420,000; AID 686979, 2013; note: nearly all actives have a fitted effect of over 55% in size
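Chicken DT40 Tdp1-/- cells complemented with human TDP1, 400 cells/well, exposed to compounds plus 20 nM camptothecin for at least 48 h at 37 C; viability read as ATP content by CellTiter-Glo luminescence.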
KB-V1 MDR tox: qHTS assay for MDR1-selective chemotherapeutics: Primary screen using the drug-selected MDR subline cells KB-V1. KB-V1 MDR cells viability, CellTiter-Glo, 72 h. Potency, µM (highest dose often 46.1 µM), most hits filed as cytotoxic. hit rate 3.4% among 400,000. AID 1347076, 2019; note: nearly all actives have a fitted effect of over 60% in size
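In this primary screen, KB-V1 cells overexpressing P-gp are incubated with library compounds (lowest to highest concentration) for 72 h at 37 degrees C before a luminescent ATP viability read.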
The depositor's hits bear a star. Calls come from the whole dose curve; as a rule, active = well fitted curve in the direction sought with a large enough effect; inconclusive = small, poorly fitted or top-dose-only effect, or another doubt; inactive = no such curve, though single readings can be large; an effect the other way counts as inactive or inconclusive. Unless noted, % is set by controls: 0 for no effect and ±100 for the full control effect; potency is the fitted concentration of half-maximal effect.

`COC(=O)c1ccc(CSc2nnc(C)s2)cc1` gave HT1080NT lethal 8.7%, KB-3-1 tox inactive, TDP1 cell noCPT 10.3µM*, HT1080 IDH1KD tx 12.9%, TDP1 cell CPT 11.6µM* and KB-V1 MDR tox inactive.
Cc1ccc2c(c1)C(=C(C#N)C#N)C(=O)N2CCN1CCCCC1 was read as HT1080NT lethal 6.0%, KB-3-1 tox inactive, TDP1 cell noCPT 18.4µM*, HT1080 IDH1KD tx 10.3%, TDP1 cell CPT 23.1µM* and KB-V1 MDR tox inactive.
O=C(NNC(=O)c1csc(-c2cccs2)n1)c1ccc(Cl)cc1 was read as HT1080NT lethal -29.3%, KB-3-1 tox inactive, TDP1 cell noCPT inconclusive, HT1080 IDH1KD tx inconclusive, TDP1 cell CPT inconclusive and KB-V1 MDR tox inactive.
`CCCCC[C@@H](C)N1C[C@@H](COCc2ccccc2)Oc2cc(N3CC[C@H](N(C)C)C3)ccc2S1(=O)=O` gave HT1080NT lethal 20.6µM*, KB-3-1 tox inconclusive, TDP1 cell noCPT 18.4µM*, HT1080 IDH1KD tx inconclusive, TDP1 cell CPT inconclusive and KB-V1 MDR tox inconclusive.
Cc1ccc(NC(=O)CNC(=O)c2cccc(C)c2)nc1 was read as HT1080NT lethal 14.0%, KB-3-1 tox inactive, TDP1 cell noCPT -22.3%, HT1080 IDH1KD tx -1.0%, TDP1 cell CPT -1.8% and KB-V1 MDR tox inconclusive.
`CN1CCN(c2sc(S(C)(=O)=O)nc2S(=O)(=O)c2ccc(Cl)cc2)CC1` gave HT1080NT lethal 0.9%, KB-3-1 tox inconclusive, TDP1 cell noCPT 4.5%, HT1080 IDH1KD tx -14.2%, TDP1 cell CPT -17.4% and KB-V1 MDR tox inconclusive.
Screening c1ccc2[nH]c(CCCCCc3nc4ccccc4[nH]3)nc2c1 returned HT1080NT lethal -28.1%, KB-3-1 tox inactive, TDP1 cell noCPT inconclusive, HT1080 IDH1KD tx inconclusive, TDP1 cell CPT inconclusive and KB-V1 MDR tox inactive.
For CCn1ccc2cc(S(=O)(=O)N3CCC(C(=O)NCc4ccc(F)cc4)CC3)ccc21 the results were KB-3-1 tox inactive, TDP1 cell noCPT inconclusive, TDP1 cell CPT inconclusive and KB-V1 MDR tox inactive.
C#CCCC/C(=C\C(=O)N(C)[C@H](C(=O)N(C)[C@H](C(=O)N(C)[C@H](C(=O)N(C)[C@H](C(N)=O)C(C)C)C(C)C)C(C)C)C(C)C)OC was read as HT1080NT lethal 4.7%, KB-3-1 tox inactive, TDP1 cell noCPT 18.4µM*, HT1080 IDH1KD tx 3.0%, TDP1 cell CPT 20.6µM* and KB-V1 MDR tox inactive.
O=C(CN1CCOCC1)Nc1nc(-c2ccc(Cl)cc2)cs1 was read as HT1080NT lethal -5.2%, KB-3-1 tox inactive, TDP1 cell noCPT 20.6µM*, HT1080 IDH1KD tx -8.2%, TDP1 cell CPT 16.4µM* and KB-V1 MDR tox inconclusive.
`CCOc1ccc(NC(=S)Nc2ccc3nsnc3c2)cc1` gave HT1080NT lethal -13.7%, KB-3-1 tox inactive, TDP1 cell noCPT 8.2µM*, HT1080 IDH1KD tx -1.4%, TDP1 cell CPT 5.8µM* and KB-V1 MDR tox inactive.
`COc1cc(OC)cc(N2C(=O)N(CC(=O)c3ccc(F)cc3)c3ccccc3S2(=O)=O)c1` gave KB-3-1 tox inactive, TDP1 cell noCPT -19.3%, TDP1 cell CPT -21.1% and KB-V1 MDR tox inactive.
Screening COc1ccc(Cl)cc1NC(=O)CN1c2ccccc2S(=O)(=O)c2ccccc21 returned KB-3-1 tox inactive, TDP1 cell noCPT -26.7%, TDP1 cell CPT inconclusive and KB-V1 MDR tox inactive.
Screening COC(=O)c1[nH]c2cc(OC)ccc2c1NC(=O)CCN1CCN(c2cccc(C)c2C)CC1 returned HT1080NT lethal inconclusive, KB-3-1 tox inconclusive, TDP1 cell noCPT 20.6µM*, HT1080 IDH1KD tx inconclusive, TDP1 cell CPT inconclusive and KB-V1 MDR tox inactive.
`C/C(Cl)=C\Cn1c(NCCc2ccccc2)nc2c1c(=O)n(C)c(=O)n2C` gave HT1080NT lethal -0.6%, KB-3-1 tox inactive, TDP1 cell noCPT 0.82µM*, HT1080 IDH1KD tx 11.5%, TDP1 cell CPT 0.651µM* and KB-V1 MDR tox inconclusive.
`Cc1cc(NC(=O)Nc2nnc(N(C)C3CCCCC3)s2)ccc1Br` gave KB-3-1 tox inactive, TDP1 cell noCPT inconclusive, TDP1 cell CPT inconclusive and KB-V1 MDR tox inactive.
Screening CC(OC(=O)c1nn(C(C)C)c(=O)c2ccccc12)C(=O)Nc1ncc(Cl)cc1Cl (centres undefined) returned HT1080NT lethal 1.1%, KB-3-1 tox inactive, TDP1 cell noCPT 18.4µM*, HT1080 IDH1KD tx -0.5%, TDP1 cell CPT inconclusive and KB-V1 MDR tox inactive.
Screening Cc1cc(C)cc(-n2ccn(Cc3ccc(F)cc3)c(=O)c2=O)c1 returned TDP1 cell noCPT -23.5% and TDP1 cell CPT -20.0%.
CCC(C)N1CCC2(CC1)N=c1c(c3c4c5c(C)c(O)c3c(O)c1=NC(=O)C(C)=CC=C[C@H](C)[C@H](O)[C@@H](C)[C@@H](O)[C@@H](C)[C@H](OC(C)=O)[C@H](C)[C@@H](OC)C=CO[C@@](C)(O5)C4=O)N2 (some centres undefined) was read as HT1080NT lethal -13.2%, KB-3-1 tox inactive, TDP1 cell noCPT 18.4µM*, HT1080 IDH1KD tx -13.6%, TDP1 cell CPT 13µM* and KB-V1 MDR tox inactive.
`c1ccc(Cn2nnnc2C(c2cccnc2)N2CCN(C3CCCCC3)CC2)cc1` (centres undefined) gave HT1080NT lethal 17.9%, KB-3-1 tox inactive, TDP1 cell noCPT -25.0%, HT1080 IDH1KD tx 19.1%, TDP1 cell CPT -8.0% and KB-V1 MDR tox inconclusive.
COc1ccc(OC)c(NS(=O)(=O)c2c(C(=O)N3CCCCCC3)c(C)n(C)c2C)c1 was read as HT1080NT lethal 4.2%, KB-3-1 tox inactive, TDP1 cell noCPT 9.2%, HT1080 IDH1KD tx 5.9%, TDP1 cell CPT 3.9% and KB-V1 MDR tox inactive.
Screening Cc1cc(C)n(C(=O)c2ccc(C)c(S(=O)(=O)N3CCCC3)c2)n1 returned HT1080NT lethal -7.7%, KB-3-1 tox inactive, TDP1 cell noCPT -9.8%, HT1080 IDH1KD tx 15.1%, TDP1 cell CPT -0.5% and KB-V1 MDR tox inactive.

Assay outcomes (PubChem BioAssay)
